Measured values reported in PubChem BioAssay (EPA / NIEHS).
Where “and” joins values, the source holds several entries; their conditions need not be identical. Equal entries are not always repeated. A structure can be active in one record and inactive in another. Calls of active or inactive are those of the source. The calls were made as follows: active = hit-call score of the fitted dose curve at least 0.9, where 1 is the maximum; inactive = score below 0.9.

Each molecule was assayed on Interleukin-8 (IL8), CXCL8 (gene 3576) (assay: BSK_LPS_IL8: BioMAP Diversity Plus: LPS Assay for Interleukin-8 (IL8) Biomarker Activity (AID 2283078)). Settings: primary human HUVEC with PBMC; actives raise or lower the signal.
Procedure: BSK_LPS is a cell-based, multiplexed-readout assay that uses umbilical vein endothelium and peripheral blood mononuclear cells, a human vascular primary cell co-culture, with measurements taken at 24 hours after chemical dosing in a 96-well plate.BSK_LPS_IL8 is an assay component measured in the BSK_LPS assay. It measures IL-8 antibody related to regulation of gene expression using ELISA technology.Data from the assay component BSK_LPS_IL8 was analyzed into 1 assay endpoint. This assay endpoint, BSK_LPS_IL8, was analyzed with bidirectional fitting relative to DMSO as the negative control and baseline of activity. Using a type of binding reporter, gain or loss-of-signal activity can be used to understand changes in the signaling as they relate to the gene CXCL8. Furthermore, this assay endpoint can be referred to as a primary readout, because this assay has produced multiple assay endpoints where this one serves a signaling function. To generalize the intended target to other relatable targets, this assay endpoint is annotated to the cytokine intended target family, where the subfamily is interleukins.
The levels of cell surface (or secreted, indicated by the prefix "s") biomarker endpoints were measured by ELISA. Overt cytotoxicity to cells in confluent adherent cultures (all systems other than the BT system) was assessed by measuring total protein levels using sulforhodamine B (SRB) staining in parallel cultures at the time of biomarker measurements, indicated as SRB endpoints. For proliferation assays for adherent cell types, individual cell types are cultured at sub-confluence and relative cell numbers quantified by SRB staining at time points optimized for each system (48 h: 3C and CASM3C systems; 72 h: BT and HDF3CGF systems; 96 h: SAg system). SRB was performed by staining cells with 0.1% SRB after fixation with 10% TCA and reading wells at 560 nm.Viability and proliferation of PBMC (T cells) was quantified by Alamar Blue reduction for the SAg and BT systems. For PBMC viability (referred to as PBMC Cytotoxicity within the assay endpoint names), cells were plated (75,000/well in a 96-well plate) and then chemical samples added for 1 h before addition of activators, SEB and TSST-1 (20 ng/mL final concentration each). Cells were incubated for 90 h. Then, Alamar Blue (20 uL/well) (Invitrogen, Cat DAL1100) was added for 6 h, and the plates were read with a fluorescence microplate reader at 546/580 nm (excitation/emission). For PBMC proliferation, cells were plated and activated as above but incubated for only 16 h prior to addition of Alamar Blue. Plates were read after 6 h.

SMILES	outcome	AC50
CC(Cl)COP(=O)(OCC(C)Cl)OCC(C)Cl (stereo not given)	inactive	
c1ccc(Nc2cccc3ccccc23)cc1		24.5 µM (active) and 20 µM (active)
CCN1CN(CC)CN(CC)C1	inactive	
CCOC(=O)C1=NN(c2ccc(Cl)cc2Cl)C(C)(C(=O)OCC)C1 (stereo not given)	inactive	
CCCCCCCCCCCC(=O)N(C)CC(=O)O	inactive	
COc1ccc(C(=O)c2ccccc2)c(O)c1	inactive	
CC/C=C\CCOC(=O)c1ccccc1O		33.5 µM (active)
C=CCCCCCCCCC=O	inactive	
CC(C)CCCCCOC(=O)CS	inactive	
CC1=CC=C(C(C)C)CC1	inactive	
C=CC(=O)OCCCCCCOC(=O)C=C		4.79 µM (active)
CCCCCCCCC(CO)CCCCCC (stereo not given)	inactive	
O=C(Cl)c1c(Cl)c(Cl)c(C(=O)Cl)c(Cl)c1Cl	inactive	
CC1(C)CC(O)CC(C)(C)N1[O]	inactive	
COc1ccc(C(=O)/C(Br)=C\C(=O)O)cc1		20 µM (active)
CCNc1nc(NC(C)(C)C)nc(OC)n1	inactive	
CC(C)C(=O)OCCc1ccccc1	inactive	
CCOC(=O)/C=C\C(=O)OCC	inactive	
CCOC(=O)C1=NOC(c2ccccc2)(c2ccccc2)C1	inactive	

SMILES	outcome	AC50
Oc1c(Cl)cc(Cl)c(Cl)c1Cl	inactive	
Cc1c(O)cccc1O	inactive	
Nc1cccc(N)n1	inactive	
c1ccc2c(c1)[nH]c1ccccc12	inactive	0.017 µM (active)
CCC1(C)C(=O)N(Cl)C(=O)N1Cl (stereo not given)	inactive	
C=CC(=O)OCC(C)OCC(C)OCC(C)OC(=O)C=C (stereo not given)		11.9 µM (active)
C1CNCCN1	inactive	
CCCCCC1=CCCC1=O	inactive	
Fc1ccc(Br)cc1	inactive	
CC=C(C)C=CC=C(C)C	inactive	
CCCC(C)C(=O)OCC (stereo not given)	inactive	
CCc1cccc(C)c1N(C(=O)CS(=O)(=O)O)C(C)COC (stereo not given)	inactive	
O=C(O)C(F)(F)C(F)(F)C(F)(F)C(F)(F)C(=O)O	inactive	30 µM (active)
O=C(Oc1ccccc1)c1ccccc1C(=O)Oc1ccccc1	inactive	
C[N+](C)(C)CCCNS(=O)(=O)C(F)(F)C(F)(F)C(F)(F)C(F)(F)C(F)(F)C(F)(F)C(F)(F)C(F)(F)F		31.3 µM (active) and 39.7 µM (active)
Oc1ccccc1Cc1ccccc1O	inactive	
CC(CCC(=O)O)(c1ccc(O)cc1)c1ccc(O)cc1	inactive	
CC/C=C\C/C=C\C/C=C\CCCCCCCC(=O)OC		29 µM (active)
C=CC(=O)OCCCCCCCC(C)C	inactive	
